Assay results taken from PubChem BioAssay (NCI).
Several values for one entry are separate records, joined by “and”; a condition that tells them apart may be missing. Equal values may be shown once. About 83,000 compounds went through this panel and 20% of them were active in at least one assay; those are over-represented in the sample as a whole.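 Activity criterion: percent growth below 10, measured after cells in 96-well plates were exposed to a single compound concentration for 48 hours.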 Activity calls are given as the source filed them.

What was measured:
Test in all cases: NCI-60 one-dose screen, 48 h (100 = growth as untreated, 0 = no growth, -100 = all killed)
SR leukemia = conditions: 10 µM unless noted
RPMI-8226 leukemia = conditions: 10 µM
OVCAR-5 ovarian = conditions: 10 µM
OVCAR-4 ovarian = conditions: 10 µM
SK-OV-3 ovarian = conditions: 10 µM
IGROV1 ovarian = conditions: 10 µM
OVCAR-3 ovarian = conditions: 10 µM
HS 578T breast = conditions: 10 µM
NCI/ADR-RES ovarian = conditions: 10 µM
T-47D breast = conditions: 10 µM
BT-549 breast = conditions: 10 µM
MDA-MB-435 melanoma = conditions: 10 µM
MCF7 breast = test system: MCF7 breast
HCT-116 colon = conditions: 10 µM
HCC-2998 colon = conditions: 10 µM
KM12 colon = conditions: 10 µM
OVCAR-8 ovarian = conditions: 10 µM
SW-620 colon = conditions: 10 µM

Row | SMILES | growth (SR leukemia) | growth (RPMI-8226 leukemia) | growth (OVCAR-5 ovarian) | growth (OVCAR-4 ovarian) | growth (SK-OV-3 ovarian) | growth (IGROV1 ovarian) | growth (OVCAR-3 ovarian) | growth (HS 578T breast) | growth (NCI/ADR-RES ovarian) | growth (T-47D breast) | growth (BT-549 breast) | growth (MDA-MB-435 melanoma) | growth (MCF7 breast; 10 µM) | growth (MCF7 breast; 50 µM) | growth (HCT-116 colon) | growth (HCC-2998 colon) | growth (KM12 colon) | growth (OVCAR-8 ovarian) | growth (SW-620 colon) | growth (MCF7 breast; 100 µM)
1 | COc1cccc2c1C(=O)c1c(O)c3c(c(O)c1C2=O)C[C@@](O)(C(C)=O)C[C@@H]3OC1CC(N)C(O)C(C)O1 (stereo not given in full) | -25.4% (active) | -23.9% (active) | -12.3% (active) | -3.17% (active) | 5.5% (active) | -29% (active) | -1.56% (active) | -69% (active) | 23.9% (inactive) | -16.3% (active) | -70.9% (active) | -87.2% (active) | -9.83% (active) | -90.1% (active) and -89.5% (active) | -37.5% (active) | -86% (active) | -8.88% (active) |  |  | 
2 | CC(C)(C)CC(C)(C)c1ccc(OCCO)cc1 | 85.5% (inactive) | 124% (inactive) | 111% (inactive) | 124% (inactive) | 116% (inactive) | 108% (inactive) | 116% (inactive) | 94.6% (inactive) | 105% (inactive) |  |  | 115% (inactive) | 137% (inactive) |  | 102% (inactive) | 110% (inactive) | 99.4% (inactive) | 108% (inactive) |  | 
3 | CCCCCCCCCCCCSC(=NC)NC | -4.45% (active) and -23.7% (active) | -6.03% (active) and 23.3% (inactive) | 57.5% (inactive) and 84.1% (inactive) | 31.3% (inactive) and 71.2% (inactive) | 51% (inactive) and 79.1% (inactive) | 20.3% (inactive) and 66.7% (inactive) | 36.8% (inactive) and 71.7% (inactive) | 81.4% (inactive) and 93.2% (inactive) | 47.4% (inactive) and 69.1% (inactive) |  | 45.3% (inactive) and 86.4% (inactive) | -15.7% (active) and 43.4% (inactive) | -9.44% (active) and 22.6% (inactive) |  | 1.94% (active) and 47.4% (inactive) | -54.8% (active) and -34.7% (active) | 17.1% (inactive) and 44.8% (inactive) | 62.1% (inactive) and 82% (inactive) |  | 
4 | NNc1c2ccccc2nc2ccccc12 | 21.1% (inactive) | 34.7% (inactive) | 102% (inactive) | 34.4% (inactive) | 63.5% (inactive) | 55% (inactive) | 51.4% (inactive) |  | 57.3% (inactive) |  | 43.8% (inactive) | 49.4% (inactive) |  |  | 40.1% (inactive) | 57.1% (inactive) | 36.7% (inactive) | 57.2% (inactive) |  | 
5 | O=C(/C=C/c1ccccn1)c1ccccc1 | -15.7% (active) | 25.4% (inactive) | 81% (inactive) | 47.2% (inactive) | 108% (inactive) | 46.1% (inactive) | 17.3% (inactive) |  | 35% (inactive) | 66.9% (inactive) |  | 52.4% (inactive) | 15% (inactive) |  | -90.8% (active) | 62.9% (inactive) | 7.87% (active) | 28.9% (inactive) | -51.3% (active) | 
6 | CCCCCC(C)c1ccc(O)c(C)c1 (stereo not given) | 94.3% (inactive) |  | 102% (inactive) | 95.5% (inactive) | 106% (inactive) | 117% (inactive) | 105% (inactive) | 105% (inactive) | 102% (inactive) |  | 99.7% (inactive) | 105% (inactive) | 92% (inactive) |  | 95.8% (inactive) | 103% (inactive) | 106% (inactive) | 102% (inactive) |  | 
7 | NC(=O)SCC(=O)NNc1ccccc1 | 111% (inactive) | 105% (inactive) |  | 104% (inactive) | 100% (inactive) | 103% (inactive) | 107% (inactive) | 100% (inactive) | 95.5% (inactive) |  | 113% (inactive) | 101% (inactive) | 94.2% (inactive) |  | 94.6% (inactive) | 103% (inactive) | 81.3% (inactive) | 93.8% (inactive) |  | 
8 | CCO/C=C1\SC(=S)N(c2cccc(O)c2)C1=O | 85% (inactive) | 94.6% (inactive) | 97.8% (inactive) | 93.8% (inactive) | 91.9% (inactive) | 99.2% (inactive) | 102% (inactive) | 108% (inactive) | 107% (inactive) |  | 93.8% (inactive) | 102% (inactive) | 84.1% (inactive) |  | 96.9% (inactive) | 111% (inactive) | 97.2% (inactive) | 99.4% (inactive) |  | 
9 | CC(C)C1=C(O)C2=C(C(=O)C1=O)C1(C)CCCC(C)(C)C1CC2O (stereo not given) |  |  |  |  |  |  |  |  |  |  |  |  |  |  |  |  |  |  |  | -23.1% (active) and -78.3% (active)
10 | CC[N+](CC)=c1ccc2nc3c(cc(N)c4ccccc43)oc-2c1 | -47.2% (active) | 10.2% (inactive) | -81.7% (active) | -42.6% (active) | -72.7% (active) | -42.2% (active) | -56.8% (active) | -26.2% (active) | -62.2% (active) |  | -53.4% (active) | -82.2% (active) | -46.3% (active) |  | -27.1% (active) | -78% (active) | -44.2% (active) | -28.4% (active) |  | 
11 | O=C1C=CC(=CC=C2C=CN(CCCCCCCCCCCO)C=C2)C=C1 |  | 11.9% (inactive) | 55.4% (inactive) | 35.4% (inactive) | 45.4% (inactive) | 41.2% (inactive) | 30.2% (inactive) | 35.6% (inactive) | 104% (inactive) |  | -11% (active) | 18.9% (inactive) | 8.64% (active) |  | 23.3% (inactive) | 57.9% (inactive) | 24.2% (inactive) | 22.7% (inactive) |  | 
12 | Cc1cc(NS(=O)(=O)c2ccc(N=Nc3cc(N=Nc4ccc(S(=O)(=O)Nc5cc(C)nc(C)n5)cc4)c4c(NC(=O)C(Cl)Cl)cccc4c3OC(=O)C(Cl)Cl)cc2)nc(C)n1 (tested in a mixture with another compound) | 103% (inactive) and 69% (inactive) | 114% (inactive) and 101% (inactive) | 122% (inactive) | 101% (inactive) and 94.3% (inactive) | 103% (inactive) and 105% (inactive) | 104% (inactive) | 114% (inactive) and 93.3% (inactive) | 111% (inactive) and 128% (inactive) | 107% (inactive) and 104% (inactive) |  | 111% (inactive) and 99.7% (inactive) | 101% (inactive) and 111% (inactive) | 94.4% (inactive) and 78% (inactive) |  | 105% (inactive) and 95.2% (inactive) | 107% (inactive) and 111% (inactive) | 107% (inactive) and 106% (inactive) | 94.8% (inactive) and 91.7% (inactive) |  | 
13 | OCC1OC(n2cnc3c(=S)nc[nH]c32)C(O)C1O (stereo not given) | 112% (inactive) and 37.9% (inactive) | 108% (inactive) and 31.6% (inactive) | 57% (inactive) and 85.1% (inactive) | 91.5% (inactive) and 46.9% (inactive) | 113% (inactive) | 85.4% (inactive) | 113% (inactive) and 47% (inactive) | 89.5% (inactive) and 62.7% (inactive) | 102% (inactive) and 46.5% (inactive) |  | 105% (inactive) and 66.2% (inactive) | 106% (inactive) and 35.3% (inactive) | 108% (inactive) and 20.9% (inactive) |  | 117% (inactive) and 39.8% (inactive) | 100% (inactive) and 45.5% (inactive) | 108% (inactive) and 60.4% (inactive) | 47.3% (inactive) |  | 
14 | Cc1nc(N=C(N)N)nc2ccc3ccccc3c12 |  | 34.9% (inactive) | 26.8% (inactive) | -3.65% (active) | -5.35% (active) | 7.89% (active) | -32.7% (active) | 3.6% (active) | 67.6% (inactive) |  | 13.7% (inactive) | -4.72% (active) | -18.1% (active) |  | 5.64% (active) | 13.3% (inactive) | -9.2% (active) | -6.19% (active) |  | 
15 | COC1OCC(O)C(O)C1O (stereo not given) |  | 109% (inactive) | 110% (inactive) | 101% (inactive) | 111% (inactive) |  | 106% (inactive) | 98.9% (inactive) | 110% (inactive) | 105% (inactive) | 105% (inactive) | 100% (inactive) | 90.7% (inactive) |  | 102% (inactive) | 107% (inactive) | 103% (inactive) | 104% (inactive) |  | 
16 | CSC1SCC2C(=O)N(C)C(C(C)C)C(=O)OCC(NC(=O)c3cnc4ccccc4n3)C(=O)NC(C)C(=O)N(C)C1C(=O)N(C)C(C(C)C)C(=O)OCC(NC(=O)c1cnc3ccccc3n1)C(=O)NC(C)C(=O)N2C (stereo not given) | -37.7% (active) | -30% (active) | 2.94% (active) | 1.22% (active) | 15.5% (inactive) | 0.149% (active) | 5.79% (active) | -60.8% (active) | 7.62% (active) | -8.25% (active) | -48.3% (active) | -82.8% (active) | 2.56% (active) |  | -29.5% (active) | -80.1% (active) | -5.74% (active) |  |  | 
17 | C[n+]1c2cc(N)ccc2cc2ccc(N)cc21 | 5.82% (active) and 0.679% (active) and -0.456% (active) |  | -5.86% (active) and 16.3% (inactive) and -3.49% (active) |  | 3.68% (active) [middle of 4 runs] | 16.7% (inactive) and 36.3% (inactive) and 12.2% (inactive) |  |  | 18.2% (inactive) [middle of 4 runs] |  |  |  | -3.9% (active) [middle of 4 runs] |  |  |  |  |  |  | 
